From PubChem BioAssay AID1159580 (chemical genetic matrix, 2015)
“And” between values parts separate entries of the source, which are not always exact repeats. Identical values can stand only once. The whole screen tested about 5,500 compounds, of which about 2,000 (36%) were called active. Inconclusive results (about 18%) are left out. Cut-off read from the data, not from the text of the source: active = normalized growth mostly below about 0.91 (no sharp cut-off); inconclusive = no clear call, values can overlap the other calls; inactive = mostly above about 0.92. The list shows a part of the results.

Test: chemical genetic growth profiling, strain panel (AID 1159580);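 note: tested at 20 µM; growth read once vehicle control cultures reached saturation at 30 °C; 1 = growth at the plate median or of vehicle wells; lower values mean less growth of the strain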
Conditions: S. cerevisiae deletion strains, growth OD

COc1c(C)c2c(c(O)c1C/C=C(\C)CCC(=O)O)C(=O)OC2
normalized growth (locus YAL013W, strain DEP1, stronger effect = lower value): 0.84 (active) | normalized growth (locus YAL021C, strain ccr4, stronger effect = lower value): 0.556 (active) | normalized growth (locus YAL026C, strain drs2, stronger effect = lower value): 0.323 (active) | normalized growth (locus YAL030W, strain snc1, stronger effect = lower value): 0.621 (active) | normalized growth (locus YBL061C, strain skt5, stronger effect = lower value): 0.712 (active) | normalized growth (locus YBR009C, strain hhf1, stronger effect = lower value): 0.417 (active) | normalized growth (locus YBR021W, strain FUR4, stronger effect = lower value): 1.07 (inactive) | normalized growth (locus YBR023C, strain chs3, stronger effect = lower value): 0.602 (active) | normalized growth (locus YBR171W, strain sec66, stronger effect = lower value): 0.945 (inactive) | normalized growth (locus YBR229C, strain ROT2, stronger effect = lower value): 0.973 (inactive) | normalized growth (locus YBR231C, strain swc5, stronger effect = lower value): 0.386 (active) | normalized growth (locus YBR279W, strain paf1, stronger effect = lower value): 0.613 (active) | normalized growth (locus YCL011C, strain gbp2, stronger effect = lower value): 0.47 (active) | normalized growth (locus YCL016C, strain dcc1, stronger effect = lower value): 0.518 (active) | normalized growth (locus YCL029C, strain bik1, stronger effect = lower value): 0.723 (active) | normalized growth (locus YCL069W, strain vba3, stronger effect = lower value): 0.395 (active) | normalized growth (locus YCR088W, strain abp1, stronger effect = lower value): 0.508 (active) | normalized growth (locus YDL005C, strain med2, stronger effect = lower value): 0.915 (inactive) | normalized growth (locus YDL035C, strain GPR1, stronger effect = lower value): 0.789 (active) | normalized growth (locus YDL040C, strain nat1, stronger effect = lower value): 0.758 (active) | normalized growth (locus YDL074C, strain BRE1, stronger effect = lower value): 0.498 (active) | normalized growth (locus YDL101C, strain DUN1, stronger effect = lower value): 0.95 (inactive) | normalized growth (locus YDL134C, strain PPH21, stronger effect = lower value): 0.876 (active) | normalized growth (locus YDL185W, strain tfp1, stronger effect = lower value): 0.185 (active) | normalized growth (locus YDL192W, strain arf1, stronger effect = lower value): 0.737 (active) | normalized growth (locus YDR001C, strain nth1, stronger effect = lower value): 0.604 (active) | normalized growth (locus YDR069C, strain doa4, stronger effect = lower value): 0.713 (active) | normalized growth (locus YDR101C, strain arx1, stronger effect = lower value): 0.668 (active) | normalized growth (locus YDR137W, strain rgp1, stronger effect = lower value): 0.345 (active) | normalized growth (locus YDR150W, strain NUM1, stronger effect = lower value): 0.997 (inactive) | normalized growth (locus YDR159W, strain sac3, stronger effect = lower value): 0.401 (active) | normalized growth (locus YDR162C, strain NBP2, stronger effect = lower value): 0.77 (active) | normalized growth (locus YDR195W, strain ref2): 1.09 (inactive) | normalized growth (locus YDR297W, strain sur2, stronger effect = lower value): 0.664 (active) | normalized growth (locus YDR318W, strain mcm21, stronger effect = lower value): 0.625 (active) | normalized growth (locus YDR334W, strain swr1, stronger effect = lower value): 0.341 (active) | normalized growth (locus YDR335W, strain msn5, stronger effect = lower value): 0.549 (active) | normalized growth (locus YDR388W, stronger effect = lower value): 0.75 (active) | normalized growth (locus YDR392W, strain spt3, stronger effect = lower value): 0.0934 (active) | normalized growth (locus YDR502C, strain sam2, stronger effect = lower value): 0.666 (active) | normalized growth (locus YEL003W, strain gim4, stronger effect = lower value): 0.539 (active) | normalized growth (locus YEL037C, strain rad23, stronger effect = lower value): 0.451 (active) | normalized growth (locus YEL061C, strain CIN8 (second series), stronger effect = lower value): 0.368 (active) | normalized growth (locus YEL061C, strain CIN8, stronger effect = lower value): 0.863 (active) | normalized growth (locus YER015W, strain faa2, stronger effect = lower value): 0.667 (active) | normalized growth (locus YER016W, strain bim1, stronger effect = lower value): 0.761 (active) | normalized growth (locus YER110C, stronger effect = lower value): 1.02 (inactive) | normalized growth (locus YER111C, strain swi4, stronger effect = lower value): 0.662 (active) | normalized growth (locus YER155C, strain BEM2 (second series), stronger effect = lower value): 0.363 (active) | normalized growth (locus YER155C, strain BEM2, stronger effect = lower value): 0.781 (active) | normalized growth (locus YER167W, strain BCK2, stronger effect = lower value): 0.582 (active) | normalized growth (locus YFR010W, strain ubp6, stronger effect = lower value): 0.384 (active) | normalized growth (locus YGL078C, strain dbp3, stronger effect = lower value): 0.349 (active) | normalized growth (locus YGL086W, strain mad1, stronger effect = lower value): 0.759 (active) | normalized growth (locus YGL167C, strain pmr1, stronger effect = lower value): 0.666 (active) | normalized growth (locus YGL173C, strain kem1, stronger effect = lower value): 0.82 (active) | normalized growth (locus YGL227W, strain vid30, stronger effect = lower value): 0.494 (active) | normalized growth (locus YGL240W, strain doc1, stronger effect = lower value): 0.95 (inactive) | normalized growth (locus YGL248W, strain PDE1, stronger effect = lower value): 0.861 (active) | normalized growth (locus YGL253W, strain hxk2, stronger effect = lower value): 0.437 (active) | normalized growth (locus YGR078C, strain PAC10, stronger effect = lower value): 0.808 (active) | normalized growth (locus YGR135W, strain pre9, stronger effect = lower value): 0.874 (active) | normalized growth (locus YGR229C, strain SMI1, stronger effect = lower value): 0.608 (active) | normalized growth (locus YGR252W, strain gcn5, stronger effect = lower value): 1.01 (inactive) | normalized growth (locus YHR013C, strain ard1, stronger effect = lower value): 0.533 (active) | normalized growth (locus YHR027C, strain rpn1, stronger effect = lower value): 0.699 (active) | normalized growth (locus YHR030C, strain SLT2, stronger effect = lower value): 0.974 (inactive) and 0.154 (active) | normalized growth (locus YHR079C, strain IRE1 (second series), stronger effect = lower value): 0.536 (active) | normalized growth (locus YHR079C, strain IRE1, stronger effect = lower value): 0.165 (active) | normalized growth (locus YHR094C, strain hxt1, stronger effect = lower value): 0.734 (active) | normalized growth (locus YHR129C, strain ARP1, stronger effect = lower value): 0.869 (active) | normalized growth (locus YHR142W, strain chs7, stronger effect = lower value): 0.33 (active) | normalized growth (locus YHR200W, strain rpn10, stronger effect = lower value): 0.889 (active) | normalized growth (locus YIL066C, strain RNR3, stronger effect = lower value): 0.835 (active) | normalized growth (locus YIL073C, strain SPO22, stronger effect = lower value): 0.794 (inactive) | normalized growth (locus YIL125W, strain kgd1, stronger effect = lower value): 0.238 (active) | normalized growth (locus YIR030C, strain dcg1, stronger effect = lower value): 0.745 (active) | normalized growth (locus YJL092W, strain hpr5, stronger effect = lower value): 0.505 (active) | normalized growth (locus YJL095W, strain BCK1 (second series), stronger effect = lower value): 0.714 (active) | normalized growth (locus YJL095W, strain BCK1, stronger effect = lower value): 0.755 (active) and 0.169 (active) | normalized growth (locus YJL115W, strain asf1, stronger effect = lower value): 0.593 (active) | normalized growth (locus YJL129C, strain trk1, stronger effect = lower value): 0.686 (active) | normalized growth (locus YJL134W, strain LCB3, stronger effect = lower value): 0.976 (inactive) | normalized growth (locus YJL154C, strain vps35, stronger effect = lower value): 0.596 (active) | normalized growth (locus YJL164C, strain tpk1, stronger effect = lower value): 0.469 (active) | normalized growth (locus YJL166W, strain qcr8, stronger effect = lower value): 0.641 (active) | normalized growth (locus YJL168C, strain set2, stronger effect = lower value): 0.979 (inactive) | normalized growth (locus YJL187C, strain SWE1 (second series), stronger effect = lower value): 0.749 (active) | normalized growth (locus YJR043C, strain POL32, stronger effect = lower value): 0.906 (inactive) | normalized growth (locus YJR066W, strain TOR1, stronger effect = lower value): 0.0708 (active) | normalized growth (locus YJR075W, strain HOC1, stronger effect = lower value): 0.772 (active)
